High-throughput results (PubChem)
The list is not random: actives were taken first. Their share in the collection is about 4.6%.
D1 PAM – Potentiators of Human D1 Dopamine Receptor: qHTS; potentiation, % at 10 µM; HEK293 TREx D1 cells, calcium flux, dopamine EC20 potentiation; AID 504651, 2011; 360,000 compounds, 0.036% hits; D(1A) dopamine receptor (Homo sapiens), P21728; in the data active = potentiation above about 30%; also: 0% is about no effect
TRHR ag – qHTS for Small Molecule Agonists and Allosteric Enhancers of Human TRH Receptor: Primary Screen for Agonists; TRHR cells, calcium flux fluo-8, FDSS agonist mode; activation, % at 2 µM; 360,000 compounds, 0.18% hits; Thyrotropin-releasing hormone receptor (Homo sapiens), P34981; also: 0% is about no effect
Target sequence (P34981 whole entry, looked up): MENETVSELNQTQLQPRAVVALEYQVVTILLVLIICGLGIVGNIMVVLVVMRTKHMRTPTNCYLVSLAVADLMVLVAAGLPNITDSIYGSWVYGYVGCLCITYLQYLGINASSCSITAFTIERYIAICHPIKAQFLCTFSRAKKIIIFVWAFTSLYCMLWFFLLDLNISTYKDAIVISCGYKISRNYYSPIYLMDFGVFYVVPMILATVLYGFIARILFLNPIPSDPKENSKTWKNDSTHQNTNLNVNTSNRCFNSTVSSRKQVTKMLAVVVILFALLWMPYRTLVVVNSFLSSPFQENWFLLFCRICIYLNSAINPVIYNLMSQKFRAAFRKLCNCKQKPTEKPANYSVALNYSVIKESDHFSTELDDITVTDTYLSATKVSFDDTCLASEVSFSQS
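Agonist-mode FDSS calcium read (Ex 480/Em 530, 1 s cycles) in 1536-well TRHR cells with fluo-8 dye, after 10-cycle baseline and 23 nL compound addition; TRH at EC20 (10 nM final) added afterwards for the enhancer phase.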
D1 agonist – Allosteric Agonists of the Human D1 Dopamine Receptor: qHTS. D(1A) dopamine receptor (Homo sapiens), P21728. 360,000 compounds, 1% hits. activation, % at 2 µM. HEK293 T-REx D1 cells, calcium flux, agonist mode; also: 0% is about no effect
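Inducible HEK293 T-REx D1 cells, force-coupled to calcium signalling, were plated at 4000 cells/well with tetracycline and held overnight at 30 C. After no-wash calcium dye loading, compound-evoked calcium rise over 180 s flagged agonists.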
TRHR PAM – qHTS for Small Molecule Agonists and Allosteric Enhancers of Human TRH Receptor: Primary Screen for Enhancers; Thyrotropin-releasing hormone receptor (Homo sapiens), P34981; TRHR cells, fluo-8 calcium fluorescence, EC20 TRH enhancement; enhancement, % at 2 µM; 360,000 compounds, 0.66% hits; AID 493056, 2011; in the data active = enhancement above about 30%; also: 0% is about no effect
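TRHR-expressing cells loaded with fluo-8 calcium dye were read kinetically (ex 480/em 530) during compound addition, then stimulated with an EC20 of TRH (10 nM final). Enhancement of the Gq-mediated intracellular calcium response was scored.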
D1 antagonist – Antagonist of Human D 1 Dopamine Receptor: qHTS; AID 504652, 2011; activity change, negative = inhibition, % at 10 µM; 360,000 compounds, 3.2% hits; D(1A) dopamine receptor (Homo sapiens), P21728; HEK293 TREx D1 cells, calcium flux, dopamine EC80; active compounds read low; in the data active = activity change below about -30%; also: % is scaled to controls: 0 for no effect and ±100 for the full control effect
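Cells carrying a force-coupled, tetracycline-inducible human D1 receptor report calcium flux. Each well gets a 10 s baseline, compound with 180 s monitoring, then an EC80 dopamine stimulus with a second 180 s kinetic read.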
The depositor's hits bear a star; · = no result shown; ! = a repeat was not active. Rule as the data show it, unless noted: active = activation above about 30%; inactive = the rest.

SMILES	D1 PAM	TRHR ag	D1 agonist	TRHR PAM	D1 antagonist
Cc1cccc(-n2nnnc2-c2cnccc2C(F)(F)F)c1C	-3	-1	6	-3	-4
COc1ccc(C2Nc3ccccc3NC3=C2C(=O)CC(C)(C)C3)c(OC)c1OC (stereo not given)	-2	0	-1	-5	1
Fc1cc(F)cc(Nc2nc(NC3CCCC3)nc(C3CO3)n2)c1 (stereo not given)	-7	4	74*	-9	-37*
CCN(CC)c1ccc(NC(=O)C2=CC=CN3CCS(=O)(=O)N=C23)cc1	0	1	1	17	5
CC(C)CC(CO)N1CCN(C(=O)c2ccc(C(C)(C)C)cc2)CCC1=O (stereo not given)	4	0	0	-2	3
CCOC(=O)c1cc(-c2ccccc2)n(CCC(=O)Nc2ccc(C(F)(F)F)cc2)c1C	-6	11	85*	-4	2
C[C@]12CCC(=O)C=C1C=C[C@@H]1[C@@H]2CC[C@@]2(C)[C@H]1CC[C@@]21CCC(=O)O1	-6	0	2	-6	-34*
CCCn1c(SCC(=O)Nc2ccc(C(=O)Nc3ccccc3OC)cc2)n[nH]c1=O	2	0	0	8	0
COc1ccc(C2=NS(=O)(=O)N(C)C(C(=O)Nc3cc(C)ccc3O)=C2)cc1OC	-8	0	1	-1	-9
COC(CNC(=O)[C@H](CSCc1ccccc1)N1Cc2ccccc2C1=O)OC	0	0	0	3	-4
CS(=O)(=O)c1ccc2nc(NC(=O)CCNC(=O)c3ccc(Cl)cc3)sc2c1	-4	1	0	-9	-47*
O=C(Cc1ccccc1)NC1(O)C(=O)c2ccccc2C1=O	-6	0	1	-21	-35*
CCC(=O)Nc1ccc(C(=O)N/N=C/c2cc(Br)c(OC)cc2OC)cc1	-8	0	2	0	-31*
CCCCNC(=O)CNC(=S)N(Cc1ccccc1F)C1CCCCC1	-3	-1	0	-1	-37*
c1ccc(-n2nnnc2SCCCSc2nc3ccccc3s2)cc1	-3	1	23	34*	-9
O=C(c1ccc(COc2ccccc2Cl)o1)N1CCN(Cc2ccc3c(c2)OCO3)CC1	-2	0	2	8	9
Cc1ccc(C)c(S(=O)(=O)Nc2ccc(C(=O)NCCCN3CCOCC3)cc2)c1	5	0	2	1	11
CCN(CC(=O)Nc1ccc(NC(C)=O)cc1)C(=O)c1ccc(N2CCC(C)CC2)c([N+](=O)[O-])c1	-2	0	3	5	3
Cc1ccc(C2CC(=O)Oc3cc(O)ccc32)cc1 (stereo not given)	-5	3	5	1	-30*
CC(C)(C)C(=O)COC(=O)CNC(=O)c1ccc(Oc2ccccc2)cc1	7	0	159*	-3	-49*
Nc1nccnc1C(=O)OCC(=O)N1CCN(S(=O)(=O)c2ccc(Cl)cc2)CC1	-6	0	2	-8	-4
COc1ccc(-c2cc3cccc(OC)c3oc2=O)cc1	2	-1	1	-2	-3
COc1cc(C)c(COc2ncnc3ccccc23)cc1OC	9	2	4	8	1
Cc1ccc(N=C2SC(C(=O)O)CC(=O)N2C)cc1C (stereo not given)	7	1	1	34*	-5
COc1ccc(OCC(=O)Nc2c(C(=O)N3CCN(C)CC3)oc3ccccc23)cc1	-18	0	4	2	-33*
SMILES	D1 PAM	TRHR ag	D1 agonist	TRHR PAM	D1 antagonist
CCc1nc(Nc2ccc(N3CCN(C(C)=O)CC3)cc2)c2oc3ccccc3c2n1	-3	-3	1	8	-18
COc1ccc(OCC(=O)OCc2cc(=O)n3nc(C4CC4)sc3n2)cc1	-3	0	2	2	-29
CCc1ccccc1NC(=O)CC(C)S(=O)(=O)c1ccc2c(c1)NC(=O)CO2 (stereo not given)	-1	0	-1	-2	-26
CN(C)c1oc(-c2ccco2)nc1S(=O)(=O)c1ccc(Br)cc1	-8	0	2	0	-13
CC(=O)Nc1ccc(S(=O)(=O)NC(C)C(=O)NCC(c2ccco2)N2CCCCC2)cc1 (stereo not given)	-2	0	1	3	-46*
COc1cc(CNCCNC(=O)c2nonc2N)ccc1OCc1ccc(Cl)cc1	-4	2	69*	2	-22
Cc1cnn(-c2cc(N/N=C/c3ccccc3Cl)ncn2)c1	-3	0	1	7	11
CNC(=O)c1cc(Nc2nnc(-c3ccc(C)c(S(N)(=O)=O)c3)c3ccccc23)ccc1OC	5	-1	3	-4	-7
Cc1ccc(NC(=O)CCCNC(=O)c2ccc(Cl)cc2)c(O)c1	1	-1	3	-3	-32*
COc1ccccc1CNC(=O)COC(=O)c1c[nH]c2ccccc12	-19	0	45*	6	-41*
CCc1ccc(S(=O)(=O)Nc2ccc(Cl)cn2)cc1	-5	-1	1	0	-92*
Cc1ccc(S(=O)(=O)c2nnn3c2nc(NC2CCCCC2)c2sccc23)cc1C	-6	0	15	24	-39*
CCOc1ccc(-n2c(=S)sc3c(=O)[nH]c(SCC(=O)NCC4CCCO4)nc32)cc1 (stereo not given)	-2	1	1	-3	2
CCOc1ccc(C(=O)Nc2onc3c2CCCC3)cc1	-1	0	-2	2	-13
O=C(Nc1ccc(Cl)cc1Cl)c1cc(S(=O)(=O)N2CCC3(CC2)OCCO3)ccc1F	-3	0	2	-3	-41*
Cc1ccc(N(C)S(=O)(=O)c2ccc(-c3cnc(C4CC4)o3)cc2)cc1	-3	1	13	5	-32*!
COc1ccc(C(=O)Nc2ccc3nc(SCC(=O)N(C)c4ccccc4)sc3c2)cc1	4	-1	32*	-2	-3
O=C(Nc1cccc(-n2cnnn2)c1)c1ccc(C(F)(F)F)cc1	-4	1	4	8	-32*
Cc1cc(NS(=O)(=O)c2ccc(NS(=O)(=O)c3ccc(Br)cc3)cc2)no1	1	0	1	33*	5
Cc1ccc(S(=O)(=O)NC23CC4CC(CC(C4)C2)C3)cc1	-7	0	3	15	-20
O=C(NC1CC2CCCC(C1)N2Cc1ccccc1)C1CCCCC1 (stereo not given)	-4	1	0	-12	2
